These results are taken from PubChem BioAssay.

The subject of assay [1] is Aerobactin synthetase IucA (Klebsiella pneumoniae). Description: IucA aerobactin synthetase inhibitors, biochemical, Tocris library, absorbance (AID 1345561).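 Also: 100% = enzyme without compound and 0% = no enzyme.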 The note with it: purified IucA enzyme assay, absorbance (OD) read-out; stronger effect = lower value;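 tested at 8 µM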.
Assay [2] in a line: growth inhibition of DIPG glioma cells, dose response, cell-based, SU-DIPG-XVII, MIPE5.0, CellTiter-Glo, qHTS (AID 1347060; cut-off not given, nearly all actives have AC50 up to about 26 µM). The note with it: SU-DIPG-XVII viability, CellTiter-Glo ATP luminescence. In general terms: In ATP-based viability assays light output follows the ATP content of the culture.
Assay [3] is described as follows: growth inhibition of DIPG glioma cells, dose response, cell-based, SU-DIPG-XIII, MIPE4.0, CellTiter-Glo, qHTS (AID 1347061; cut-off not given, nearly all actives have AC50 up to about 37 µM;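 also: cells exposed to compound for 48 hours before readout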). The note with it: SU-DIPG-XIII viability, CellTiter-Glo ATP luminescence.
The nature of assay [4]: growth inhibition of DIPG glioma cells, dose response, cell-based, SU-DIPG-IV, MIPE4.0, CellTiter-Glo, qHTS (AID 1347063; cut-off not given, nearly all actives have AC50 up to about 30 µM;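 also: compound exposure lasted 48 hours before the viability readout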). The note with it: SU-DIPG-IV viability, CellTiter-Glo ATP luminescence.
A short description of assay [5]: growth inhibition of DIPG glioma cells, dose response, cell-based, SU-DIPG-XIII, MIPE5.0, CellTiter-Glo, qHTS (AID 1347064; cut-off not given, nearly all actives have AC50 up to about 23 µM). The following applies: SU-DIPG-XIII viability, CellTiter-Glo ATP luminescence.
The nature of assay [6]: viability loss in pontine glioma line – cell-based, SU-DIPG-XXV, MIPE5.0, CellTiter-Glo, qHTS, dose response (AID 1347065; cut-off not given, nearly all actives have AC50 up to about 26 µM;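 also: cells exposed to compound for 48 hours before ATP readout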). The following applies: CellTiter-Glo ATP luminescence.
Assay [7] in a line: SU-DIPG-VI glioma cell viability, MIPE4.0 library, CellTiter-Glo luminescence, qHTS (AID 1347066; cut-off not given, nearly all actives have AC50 up to about 30 µM;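 also: cells exposed to compound for 48 hours before readout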). The following applies: CellTiter-Glo ATP luminescence.
Assay [8] can be described thus: SU-DIPG-XXV glioma cell viability, MIPE5.0 library, qHTS (AID 1347068; cut-off not given, nearly all actives have IC50 up to about 30 µM).
Assay [9] is described as follows: sensitizers of A549 cells to miR-34 induction, primary screen, imaging, A549 dox-inducible miR-34, nuclei and caspase counts (AID 1347080;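 active = compounds whose cell count with miR-34 switched on is under 0.7 times the count with it off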). The note with it: A549 miR-34 inducible, Hoechst nuclei count, 48 h.
Assay [10] can be described thus: survival rescue of mitochondrial mutant cells in low glucose, primary screen, MELAS cybrids, Rieske KO mouse fibroblasts, CellTiter-Glo (AID 1508586;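 active = mean z-score across replicates of 1.96 or higher in either the MELAS or the Rieske mutant cell line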;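 also: z relative to plate mean and SD of compound and empty wells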).
A short description of assay [11]: viability rescue of complex I mutant cybrids, primary screen, cell-based, galactose medium, ATP luminescence (AID 1645843;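 active = z-score of at least 1.8 in each of two replicates, scored against plate mean and spread of sample wells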;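 also: positive z means more ATP and so rescue of galactose-driven cybrid death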). The following applies: complex I mutant cybrid cells, 72 h, stronger effect = higher value.
Assay [12] in a line: circadian clock period modulators, cell-based, LOPAC library, luminescence reporter (AID 2774).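 Also: values are relative to mean of DMSO wells on each plate.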 The following applies: circadian reporter cells, at 7 µM, actives lie on both sides.
In assay [13] the test system is Hepatitis C virus NS3 helicase. The experiment in a line: HCV NS3 helicase inhibitors, primary screen, biochemical, fluorescence polarization, LOPAC1280 library (AID 687035; in the data active = inhibition above about 37%). The following applies: Purified HCV NS3 helicase, Cy5-dT15 ssDNA binding fluorescence polarization; stronger effect = higher value; concentration not given here. A general note: Fluorescence polarisation rises when a labelled molecule tumbles more slowly, as on binding a larger partner.

Assay [14] can be described thus: Cy5 fluorescence quenching or enhancement artefacts, artefact control for HCV NS3 helicase inhibitor project, biochemical, LOPAC1280 (AID 687037). The note with it: Cy5-DNA-NS3h complex fluorescence interference counterscreen. In general terms: A counterscreen serves to expose hits that act by an unwanted route or on another target.
For assay [15], the system named is Aerobactin synthetase IucA (Klebsiella pneumoniae, hypervirulent). The experiment in a line: IucA enzyme inhibition, biochemical, LOPAC library, absorbance readout (AID 1346212).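 Also: 100% = no compound wells and 0% = no enzyme wells.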 The following applies: IucA enzyme assay, absorbance (OD) readout; stronger effect = lower value;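 tested at 8 µM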.
The nature of assay [16]: phospholipid biosynthesis inhibitors in animal cells, primary screen, cell-based, LOPAC library, screen 4 (AID 1347384). The note with it: phospholipid biosynthesis inhibition screen, at 10 µM.
Assay [17] in a line: JHH-DIPG-1 glioma cell viability, MIPE5.0 library, CellTiter-Glo luminescence, qHTS (AID 1347067; cut-off not given, nearly all actives have AC50 up to about 26 µM;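 also: cells exposed to compound for 48 hours before readout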). The following applies: JHH-DIPG-1 glioma viability, CellTiter-Glo ATP luminescence.
Setting [18] is: stronger effect = lower value, cell number ratio, induced over uninduced.
[19] abbreviates: measured here: relative caspase fold change +Dox/-Dox.
The mark [20] stands for this setting: measured here: total cells with miR-34 induction, stronger effect = lower value.
The mark [21] stands for this setting: measured here: total cells without miR-34 induction.
The mark [22] stands for this setting: MELAS cybrid survival, CellTiter-Glo 48 h, stronger effect = higher value.
[23] abbreviates: Rieske KO mouse fibroblast survival, CellTiter-Glo 72 h.

Values joined by “and” are separate entries in the source; they are usually repeats but may differ in a detail not shown here. Equal values may be shown once. Inconclusive results are not listed. Active and inactive are the calls of the source. Unless noted, no rule for the calls is given here.

The term remaining activity denotes the signal under treatment as a percentage of the control signal. The term inhibition denotes the relative decrease from the control value, in per cent.

In the case of `Cc1cc(SCc2sc(-c3ccc(C(F)(F)F)c(F)c3)nc2C)ccc1OCC(=O)O`, in assay [1], the remaining activity was 88.1% (inactive). The molecule was called inactive in [2], in assay [3], in [4], in assay [5], in [6] and in [7]. The molecule was called inactive in assay [8]. Besides, the fold change in [9] (setting [18]) was 0.896 (inactive) and 0.953 (inactive) and 0.869 (inactive); in assay [9] (setting [19]), 0.54 and 0.363 and 1.57. The cell count was 5150 and 8510 and 7240 in assay [9] (setting [20]); 5740 and 8930 and 8330 in assay [9] (setting [21]). Moreover, the results for the z-score in assay [10] (setting [22]), in assay [10] (setting [23]) and in assay [11] were -0.492 (inactive), -2.16 and 1.59 (inactive), respectively.

Regarding `O=C1/C(=C/c2ccccc2)C[C@@]2(O)C3Cc4ccc(O)c5c4[C@@]2(CCN3CC2CC2)[C@H]1O5`, the remaining activity in [1] is 97.5% (inactive). In addition, the fold change in assay [9] (stronger effect = lower value) is 1.1 (inactive); in assay [9] (setting [19]), 0.83. The cell count came out at 919 in [9] (setting [20]) and 833 in assay [9] (setting [21]). The z-score in [11] was -1.12 (inactive).

For the molecule `CC1=C(O)C(=O)[C@@H]2O[C@@H]2C1=O`, the remaining activity in assay [1] was 113% (inactive). The fold change in [9] (setting [18]) is 0.983 (inactive); in [9] (setting [19]) it was 1. For the same molecule, the cell count is 7990 in assay [9] (setting [20]) and 8130 in [9] (setting [21]). For the same molecule, in assay [11], the z-score was 0.005 (inactive).

In the case of `CC(=O)NCCc1c[nH]c2ccccc12`, the period change in [12] was 0.04 h (inactive). The inhibition in assay [13] is -3% (inactive). Further, the fluorescence ratio (interference) in [14] was 0.9 (inactive). For the same molecule, the remaining activity in assay [1] was 90.2% (inactive); in [15] it was 105% (inactive). Also, the fold change in assay [9] (stronger effect = lower value) is 1.01 (inactive) and 0.947 (inactive); in assay [9] (setting [19]), 0.736 and 0.687. Besides, the cell count in [9] (setting [20]) is 10200 and 9110; in [9] (setting [21]), 10200 and 9620. Further, the molecule was called inactive in assay [16]. Moreover, the z-score in [11] was 0.505 (inactive) and 0.035 (inactive).

As for `N#Cc1ccc(N2CCN(C(=O)COc3ccc4[nH]cc(CCN)c4c3)CC2)cc1`, the remaining activity in assay [1] was 112% (inactive). Further, the fold change is 0.857 (inactive) in [9] (setting [18]) and 1.69 in assay [9] (setting [19]). Moreover, the cell count was determined as 8510 in assay [9] (setting [20]) and 9930 in assay [9] (setting [21]). Also, in assay [16], the molecule was called inactive. Moreover, the z-score in assay [11] is 0.16 (inactive).

On to `O=C(O)C1=CCCN(CCOC(c2ccc(C(F)(F)F)cc2)c2ccc(C(F)(F)F)cc2)C1`, for which the remaining activity in assay [1] is 122% (inactive). The molecule was classed as inactive in assay [2], in [17] and in assay [8]. Besides, the fold change in assay [9] (setting [18]) was 0.921 (inactive); in assay [9] (setting [19]), 0.739. In addition, the cell count is 8210 in assay [9] (setting [20]) and 8910 in assay [9] (setting [21]). Also, the z-score in assay [11] was 5.47 (active).

Take `CN1c2ccccc2C(NCCCCCCC(=O)O)c2ccc(Cl)cc2S1(=O)=O` (stereo not drawn): the remaining activity in [1] is 117% (inactive). Besides, the fold change was 0.955 (inactive) and 0.9 (inactive) in [9] (stronger effect = lower value); 0.36 and 0.634 in assay [9] (setting [19]). Further, the cell count in [9] (setting [20]) was 7100 and 7840; in assay [9] (setting [21]) it was 7430 and 8710. Besides, the z-score in assay [10] (setting [22]) is -0.117 (inactive); in [10] (setting [23]) it was 0.00377; in [11] it was 0.255 (inactive).

Regarding `C=CCN1CC[C@]2(C)c3cc(O)ccc3CC1[C@@H]2C`, the remaining activity in assay [1] was 113% (inactive). Besides, the results for the fold change in assay [9] (stronger effect = lower value) and in [9] (setting [19]) were 0.961 (inactive) and 0.641, respectively. In addition, the cell count stood at 8610 in assay [9] (setting [20]) and 8960 in [9] (setting [21]). In addition, the z-score in [11] is 0.05 (inactive).

With `CN1C2CCC1CC(OC(=O)c1cc(Cl)cc(Cl)c1)C2` (stereo not drawn), the period change in [12] was -0.075 h (inactive). In addition, the inhibition in assay [13] was -7% (inactive). The fluorescence ratio (interference) in assay [14] was 0.9 (inactive). Moreover, in assay [1], the remaining activity was 82.7% (inactive). Moreover, the fold change in assay [9] (stronger effect = lower value) was 1.08 (inactive) and 0.937 (inactive); in [9] (setting [19]), 1.35 and 0.719. Moreover, the cell count in assay [9] (setting [20]) is 8680 and 8550; in assay [9] (setting [21]), 8070 and 9130. Further, the molecule was called inactive in assay [16]. Moreover, the z-score in [11] was -0.22 (inactive) and 0.04 (inactive).
